PubChem BioAssay AID372 (MTDP, 2006)
Screen size: about 100,000 compounds; about 770 (0.77%) were called active. The full list was thinned out, with actives kept by preference. Unmarked numbers belong to inactive results. Rule as the data show it: active = inhibition above about 50%; inactive = the rest.

Molecular target: Gag-Pol polyprotein (Human immunodeficiency virus type 1 group M subtype B (isolate HXB2)) (UniProt P04585)
Assay: RNase H inhibition, HIV 1 Gag Pol polyprotein, FRET biochemical assay, screening (AID 372)
Conditions: HIV-1 RT RNase H, FRET RNA/DNA substrate fluorescence; at 10 µM; stronger effect = higher value

| SMILES | inhibition |
| --- | --- |
| COC(=O)C1=C(C(=O)OC)SC(=C2C(=S)C(C)(C)N(C(=O)/C=C/c3ccc(OC)cc3)c3ccc(C)cc32)S1 | 22% |
| C=C(C)c1cccc(C(C)(C)NC(=O)NCc2ccco2)c1 | 9% |
| CC(c1ccccc1)C1CC(=O)N(c2ccccc2)C1=O (stereo unspecified) | 0% |
| C/C(=N\NC(=O)c1cc(C2CC2)[nH]n1)c1ccc(C)cc1 | 8% |
| O=C(O)c1cc(Br)ccc1N=Cc1ccc2c(c1)OCO2 | 8% |
| CC1=NN(c2nc(-c3ccc(Br)cc3)cs2)C(=O)/C1=C\c1ccc2c(c1)OCO2 | 40% |
| COc1ccc(C(N)=O)cc1NC(=O)c1cccs1 | 0% |
| COC(=O)C1=C(C)N(c2ccccc2F)C(=O)/C1=C\c1ccccc1F | 5% |
| O=C1/C(=C/c2cccs2)SC(=S)N1CCCC(=O)N(Cc1ccccc1)c1ccccc1 | 50% (active) |
| COc1ccc(C(=O)Nc2nccs2)c(OC)c1 | 4% |
| COc1cccc(C(=O)Nc2ccc(O)c(-c3nc4cc(C)ccc4o3)c2)c1 | 5% |
| O=C(N/N=C/c1ccc2ccccc2c1)c1ccccc1O | 14% |
| Cc1c(NC(=S)NC(=O)/C=C/c2ccccc2)cccc1-c1nc2ncccc2o1 | 52% (active) |
| C=CCn1c(CCCN2C(=O)c3cccc4cccc(c34)C2=O)nnc1SC/C=C/c1ccccc1 | 8% |
| CCN1C(=O)/C(=C\c2cccc(O)c2)SC1=S | 28% |
| O=C(COc1ccc(Br)cc1Cl)Nc1ccccc1Cl | 31% |
| O=C(Nc1ccc2nn(-c3ccc(Cl)cc3)nc2c1)c1ccc([N+](=O)[O-])cc1 | 31% |
| O=C(Nc1ccc(NC(=O)c2sc3ccccc3c2Cl)cc1)c1ccccc1 | 53% (active) |
| Cc1ccc(C(C)C)c(OCC(=O)Nc2cccc(Cl)c2C)c1 | 15% |
| Cc1ccccc1OCC(=O)Nc1ccc(O)c(-c2nc3ccccc3s2)c1 | 14% |
| CCOC(=O)C1=C(C)N=c2s/c(=C\c3ccc(-c4ccc(Cl)cc4)o3)c(=O)n2C1c1cc(OC)ccc1OC (stereo unspecified) | 7% |
| O=C(Nc1cccc(-c2nc3cc(Cl)ccc3o2)c1)c1ccc2c(c1)OCCO2 | 9% |
| Cc1csc(N/N=C/c2cccc(OCc3ccccc3)c2)n1 | 19% |

| SMILES | inhibition |
| --- | --- |
| O=C(O)c1ccccc1C(=O)Nc1ncc(S(=O)(=O)c2ccc([N+](=O)[O-])cc2)s1 | 10% |
| O=C1NC(=S)S/C1=C\c1ccc(O)c(O)c1 | 78% (active) |
| O=C1C(=O)N(c2ccccc2)C(c2ccc([N+](=O)[O-])cc2)/C1=C(/O)c1ccccn1 (stereo unspecified) | 0% |
| CCN(CC)CCN1C(=O)C(=O)/C(=C(\O)c2ccc([N+](=O)[O-])cc2)C1c1ccc(OC)cc1 (stereo unspecified) | 2% |
| CCCCOc1ccc(NC(=O)/C=C/c2ccc(OC)c(OC)c2)cc1 | 3% |
| C=CCn1c(-c2nonc2NC(C)=O)nc2ccccc21 | 42% |
| COc1cc(/C=N/NC(=O)COc2ccc(Cl)cc2Br)cc(Br)c1O | 24% |
| COc1cc(Br)ccc1OCC(=O)N=Nc1c(O)n(C)c2c(C)cccc12 | 52% (active) |
| COC(=O)C1=C(C)N=c2s/c(=C\c3ccccc3Cl)c(=O)n2C1c1ccccc1Cl (stereo unspecified) | 20% |
| Clc1ccc(Oc2sc(Nc3cccc(Cl)c3)nc2-c2ccccc2)cc1 | 21% |
| O=c1c(-c2ccccc2Cl)c(C(F)(F)F)oc2c(O)c(O)ccc12 | 41% |
| O=C(N/N=C/c1ccc(/C=N/NC(=O)c2cccc([N+](=O)[O-])c2)cc1)c1cccc([N+](=O)[O-])c1 | 12% |
| O=C(CN1C(=O)c2cccc3cccc(c23)C1=O)NCc1ccc2c(c1)OCO2 | 5% |
| Cc1ccccc1C(=O)NNC(=S)Nc1ccccc1 | 7% |
| CCOC(=O)CNC1=C([N+](=O)[O-])C(=O)CC(C)(C)C1 | 0% |
| COc1ccc(Br)c(C=Nc2cccc3nsnc23)c1O | 64% (active) |
| COc1ccc(CCNC(=O)C(=O)Nc2ccccc2)cc1 | 11% |
| O=C(Nc1ccc2oc(-c3ccc(Br)cc3)nc2c1)c1ccc(Cl)c([N+](=O)[O-])c1 | 58% (active) |
| O=[N+]([O-])c1cc(Cl)c(-c2ccco2)c(Cl)c1 | 57% (active) |
| O=C1C2C3C=CC(CC3)C2C(=O)N1/N=C/c1cccs1 (stereo unspecified) | 56% (active) |
| Cc1cc(Br)c(-c2ccc(/C=C3/NC(=S)NC3=O)o2)cc1C | 24% |
| Cc1cc2nn(-c3ccccc3)nc2cc1NC(=O)c1ccc(Cl)cc1Cl | 41% |
| COc1ccc(C(=O)CC(C(C)C)C(C=C(C)C)C(=O)c2ccc(OC)cc2)cc1 (stereo unspecified) | 29% |
